Results filed as inconclusive are left out. Where a call stands in place of a potency, no number is given. The source made the active and inactive calls. Calls follow the shape of the dose curve; as a rule, active = well fitted inhibition curve with a large enough effect; inconclusive = small, poorly fitted or top-dose-only effect; inactive = flat fitted curve, though single readings scatter.
Tests used:
Assay in all cases: qHTS profiling for inhibitors of Plasmodium falciparum proliferation (AID 504749); also: nearly all actives have a fitted effect of over 60% in size
Details in all cases: P. falciparum in erythrocytes, SYBR Green DNA, 72 h; series mostly up to 28.7 µM
[1] = tested on: CP291
Procedure, shortened: (§1)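 Each compound contacts P. falciparum-infected red blood cells for 72 h at 37 C; lysis buffer (Tris, EDTA, saponin, Triton X, SYBR Green I) is added and fluorescence measured next morning; values normalized to controls.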

[2] = tested on: CP297
Procedure, shortened: as §1

[3] = tested on: CP305
Procedure, shortened: as §1

[4] = tested on: CP315
Procedure, shortened: as §1

[5] = tested on: CP325
Procedure, shortened: as §1

[6] = tested on: CP329
Procedure, shortened: as §1

[7] = tested on: CP335
Procedure, shortened: as §1

[8] = tested on: DFO2036
Procedure, shortened: as §1

[9] = tested on: DIV14
Procedure, shortened: as §1

[10] = tested on: DIV17
Procedure, shortened: as §1

[11] = tested on: DIV30
Procedure, shortened: as §1

[12] = tested on: Dd2
Procedure, shortened: as §1

[13] = tested on: ECU
Procedure, shortened: as §1

[14] = tested on: FAB9
Procedure, shortened: as §1

[15] = tested on: GB4
Procedure, shortened: as §1

[16] = tested on: HB3
Procedure, shortened: as §1

[17] = tested on: ICS
Procedure, shortened: as §1

[18] = tested on: JCK
Procedure, shortened: as §1

[19] = tested on: N140
Procedure, shortened: as §1

[20] = tested on: P93_24
Procedure, shortened: as §1
Potency is read from the fitted curve at half-maximal effect.

| Compound | Potency [1] | Potency [2] | Potency [3] | Potency [4] | Potency [5] | Potency [6] | Potency [7] | Potency [8] | Potency [9] | Potency [10] | Potency [11] | Potency [12] | Potency [13] | Potency [14] | Potency [15] | Potency [16] | Potency [17] | Potency [18] | Potency [19] | Potency [20] |
| --- | --- | --- | --- | --- | --- | --- | --- | --- | --- | --- | --- | --- | --- | --- | --- | --- | --- | --- | --- | --- |
| Nc1nc(N)nc(-c2cc(Cl)ccc2Cl)n1 | inactive | inactive | inactive | inactive | inactive | inactive | inactive | inactive | inactive | inactive | inactive | inactive | inactive | inactive | inactive | inactive | inactive | inactive | inactive | inactive |
| CCc1c2c(nc3ccc(OC(=O)N4CCC(N5CCCCC5)CC4)cc13)-c1cc3c(c(=O)n1C2)COC(=O)[C@]3(O)CC | inactive | inactive | inactive | inactive | inactive | inactive | inactive | inactive | inactive | inactive | inactive | inactive | inactive | inactive | inactive | inactive | inactive | inactive | inactive | inactive |
| COc1cc(NCc2ccc3nc(N)nc(N)c3c2C)cc(OC)c1OC | 478 nM (active) | 426 nM (active) | 601 nM (active) | 849 nM (active) | 953 nM (active) | 379 nM (active) | 151 nM (active) | 355 nM (active) | 169 nM (active) | 239 nM (active) | 4780 nM (active) | 631 nM (active) | 5 nM (active) | 4.5 nM (active) | 1.5 nM (active) | 31.6 nM (active) | 794 nM (active) | 7080 nM (active) | 447 nM (active) | 398 nM (active) |
| N[C@@H](C(=O)N[C@@H]1C(=O)N2C(C(=O)O)=C(Cl)CS[C@H]12)c1ccccc1 | inactive | inactive | inactive | inactive | inactive | inactive | inactive | inactive | inactive | inactive | inactive | inactive | inactive | inactive | inactive | inactive | inactive | inactive | inactive | inactive |
| C[C@]12C=CC(=O)C=C1CC[C@@H]1[C@@H]2C(=O)C[C@@]2(C)[C@H]1CC[C@]2(O)C(=O)CO | inactive | inactive | inactive | inactive | inactive | inactive | inactive | inactive | inactive | inactive | inactive | inactive | inactive | inactive | inactive | inactive | inactive | inactive | inactive | inactive |
| CN(C)c1ccc(C(=C2C=CC(=[N+](C)C)C=C2)c2ccc(N(C)C)cc2)cc1 | 675 nM (active) | 953 nM (active) | 338 nM (active) | 953 nM (active) | 478 nM (active) | 601 nM (active) | 301 nM (active) | 199 nM (active) | 478 nM (active) | 601 nM (active) | 478 nM (active) | 158 nM (active) | 355 nM (active) | 355 nM (active) | 239 nM (active) | 631 nM (active) | 251 nM (active) | 631 nM (active) | 355 nM (active) | 316 nM (active) |
| COc1ccc2cc3[n+](cc2c1OC)CCc1cc2c(cc1-3)OCO2 | 1510 nM (active) | 1350 nM (active) | 757 nM (active) | 1070 nM (active) | 953 nM (active) | 953 nM (active) | 953 nM (active) | 891 nM (active) | 849 nM (active) | 1070 nM (active) | 1350 nM (active) | 794 nM (active) | 1410 nM (active) | 708 nM (active) | 675 nM (active) | 1780 nM (active) | 1120 nM (active) | 3160 nM (active) | 1260 nM (active) | 562 nM (active) |
| Nc1nc(N)c2nc(CNc3ccc(C(=O)NC(CCC(=O)O)C(=O)O)cc3)cnc2n1 (configuration not stated) | inactive | inactive | inactive | inactive | inactive | inactive | inactive | inactive | inactive | inactive | inactive | inactive | inactive | inactive | inactive | inactive | inactive | inactive | inactive | inactive |
| NC(N)=NC(N)=NCCc1ccccc1 | inactive | inactive | inactive | inactive | inactive | inactive | inactive | inactive | inactive | inactive | inactive | inactive | inactive | inactive | inactive | inactive | inactive | inactive | inactive | inactive |
| COc1cnc(NS(=O)(=O)c2ccc(N)cc2)nc1 | inactive | inactive | inactive | inactive | inactive | inactive | inactive | inactive | inactive | inactive | inactive | inactive | inactive | inactive | inactive | inactive | inactive | inactive | inactive | – |
| CCc1cc(C(N)=S)ccn1 | inactive | inactive | inactive | inactive | inactive | inactive | inactive | inactive | inactive | inactive | inactive | inactive | inactive | inactive | inactive | inactive | inactive | inactive | inactive | inactive |
| Cc1cccc(Nc2ccncc2S(=O)(=O)NC(=O)NC(C)C)c1 | inactive | inactive | inactive | inactive | inactive | inactive | inactive | inactive | inactive | inactive | inactive | inactive | inactive | inactive | inactive | inactive | inactive | inactive | inactive | inactive |
| NCCCC(O)(P(=O)(O)O)P(=O)(O)O | inactive | inactive | inactive | inactive | inactive | inactive | inactive | inactive | inactive | inactive | inactive | inactive | inactive | inactive | inactive | inactive | inactive | inactive | inactive | inactive |
| O=NN(CCCl)C(=O)NC1CCCCC1 | inactive | inactive | inactive | inactive | inactive | inactive | inactive | inactive | inactive | inactive | inactive | inactive | inactive | inactive | inactive | inactive | inactive | inactive | inactive | inactive |
| CNC1CCCN(c2c(F)cc3c(=O)c(C(=O)O)cn(C4CC4)c3c2OC)C1 (configuration not stated) | inactive | inactive | inactive | inactive | inactive | inactive | inactive | inactive | inactive | inactive | inactive | inactive | inactive | inactive | inactive | inactive | inactive | inactive | inactive | inactive |
| Cc1ccnc2c1NC(=O)c1cccnc1N2C1CC1 | inactive | inactive | inactive | inactive | inactive | inactive | inactive | inactive | inactive | inactive | inactive | inactive | inactive | inactive | inactive | inactive | inactive | inactive | inactive | inactive |
| CN1CCN(c2c(F)cc3c(=O)c(C(=O)O)cn4c3c2OCN4C)CC1 | inactive | inactive | inactive | inactive | inactive | inactive | inactive | inactive | inactive | inactive | inactive | inactive | inactive | inactive | inactive | inactive | inactive | inactive | inactive | – |
| CCCN[C@H]1CCc2nc(N)sc2C1 | inactive | inactive | inactive | inactive | inactive | inactive | inactive | inactive | inactive | inactive | inactive | inactive | inactive | inactive | inactive | inactive | inactive | inactive | inactive | inactive |
| Cc1ncc([N+](=O)[O-])n1CCO | inactive | inactive | inactive | inactive | inactive | inactive | inactive | inactive | inactive | inactive | inactive | inactive | inactive | inactive | inactive | inactive | inactive | inactive | inactive | inactive |
| COc1ncnc(NS(=O)(=O)c2ccc(N)cc2)c1OC | inactive | inactive | inactive | inactive | inactive | inactive | inactive | inactive | inactive | inactive | inactive | inactive | inactive | inactive | inactive | inactive | inactive | inactive | inactive | inactive |
| COC(=O)Nc1nc2ccc(Sc3ccccc3)cc2[nH]1 | inactive | inactive | inactive | inactive | inactive | inactive | inactive | inactive | inactive | inactive | inactive | inactive | inactive | inactive | inactive | inactive | inactive | inactive | inactive | inactive |
| Nc1ccc(S(=O)(=O)Nc2ccccn2)cc1 | inactive | inactive | inactive | inactive | inactive | inactive | inactive | inactive | inactive | inactive | inactive | inactive | inactive | inactive | inactive | inactive | inactive | inactive | inactive | – |
| Cc1cccc(N(C)C(=S)Oc2ccc3ccccc3c2)c1 | inactive | inactive | inactive | inactive | inactive | inactive | inactive | inactive | inactive | inactive | inactive | inactive | inactive | inactive | inactive | inactive | inactive | inactive | inactive | inactive |
| CCN(C)C(=O)Oc1cccc([C@H](C)N(C)C)c1 | inactive | inactive | inactive | inactive | inactive | inactive | inactive | inactive | inactive | inactive | inactive | inactive | inactive | inactive | inactive | inactive | inactive | inactive | inactive | inactive |
| O=c1cc(O)c(Cl)c[nH]1 | inactive | inactive | inactive | inactive | inactive | inactive | inactive | inactive | inactive | inactive | inactive | inactive | inactive | inactive | inactive | inactive | inactive | inactive | inactive | inactive |
| O=C(O)c1cc(=O)[nH]c(=O)[nH]1 | inactive | inactive | inactive | inactive | inactive | inactive | inactive | inactive | inactive | inactive | inactive | inactive | inactive | inactive | inactive | inactive | inactive | inactive | inactive | inactive |

— PubChem BioAssay (NCATS)
